According to PubChem BioAssay (NCATS):
Where “and” joins values, the source holds several entries; their conditions need not be identical. Equal entries are not always repeated. Inconclusive results are not listed. A number with no mark means an inactive call. Calls of active or inactive are those of the source. Calls come from the whole dose curve; as a rule, active = well fitted cell-killing curve with a large enough effect; inconclusive = small, poorly fitted or top-dose-only effect; inactive = flat fitted curve, though single readings scatter.

Assay: Cellular viability qHTS for adrenocortical cancer (ACC) cell line SW-13 (AID 1963989); note: nearly all actives have a fitted effect of over 65% in size;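 for activity (max response): cells grown in serum-free medium with ITS supplement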
Conditions: SW-13 ACC cells viability, CellTiter-Glo, 48 h; activity (max response): active compounds read low
How it was run: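 IC50 and maximal-response values come from four-parameter logistic fits of titration data. SW-13 cells in serum-free medium received compounds (up to 46 uM final) for 48 h before CellTiter-Glo luminescence.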
% is set by controls: 0 for no effect and ±100 for the full control effect; potency is the fitted concentration of half-maximal effect.

| Compound | Potency | activity (max response) [%] |
| --- | --- | --- |
| Oc1ccc(Cl)cc1Cc1ccccc1 | 35.5 µM (active) | – |
| COc1cc(C)[nH]c(=O)c1CNC(=O)c1c(C)n([C@H](C)C2CCOCC2)c2ccccc12 | – | 8.24 |
| CN[C@@H](C)[C@H](O)c1ccccc1 | – | -4.49 |
| CC(C)=CC1C(C(=O)OCN2C(=O)C3=C(CCCC3)C2=O)C1(C)C (stereo not drawn) | – | -13.2 |
| CC1NCCOC1c1ccccc1 (stereo not drawn) | – | -0.553 |
| CCN(CC)CCOC(=O)C(C)(c1ccccc1)c1ccccc1 | – | -13.3 |
| NCc1cccnc1 | – | 4.01 |
| O=C(O)COc1ccccc1 | – | 18.4 |
| Cc1cccc(C)c1NC1=NCCCS1 | – | -0.0852 |
| NCC(O)c1ccc(O)cc1 (stereo not drawn) | – | 9.24 |
| C[C@@H]1O[C@@H](O[C@@H]2C=C3CC[C@@H]4[C@H](CC[C@]5(C)[C@@H](c6ccc(=O)oc6)CC[C@]45O)[C@@]3(C)CC2)[C@H](O)[C@H](O)[C@H]1O | 11.2 nM (active) and 7.3 nM (active) | – |
| CC1OC(C)OC(C)O1 (stereo not drawn) | – | 14 |
| CCCC[N+]1(C)[C@@H]2CC(OC(=O)[C@H](CO)c3ccccc3)C[C@H]1[C@@H]1O[C@@H]12 (stereo partly drawn) | – | 15.3 |
| Cc1ncc(CNC(=O)N(CCCl)N=O)c(N)n1 | – | 2.91 |
| COC(=O)C1=CCCN(C)C1 | – | 1.83 |
| COCC(=O)N(c1c(C)cccc1C)C(C)C(=O)OC (stereo not drawn) | – | 0.998 |
| C[C@@H]1CC[C@@]2(OC1)O[C@H]1C[C@H]3[C@@H]4CC=C5C[C@@H](O[C@@H]6O[C@H](CO)[C@@H](O[C@@H]7O[C@@H](C)[C@H](O)[C@@H](O)[C@H]7O)[C@H](O)[C@H]6O[C@@H]6O[C@@H](C)[C@H](O)[C@@H](O)[C@H]6O)CC[C@]5(C)[C@H]4CC[C@]3(C)[C@H]1[C@@H]2C | 3.55 µM (active) | – |
| O=c1cccc2n1CC1CNC[C@H]2C1 | – | -2.44 |
| CC1(C)CC(O)CC(C)(C)N1O | – | -2.2 |

| Compound | Potency | activity (max response) [%] |
| --- | --- | --- |
| CC(C)(N)Cc1ccc(Cl)cc1 | – | 9.02 |
| Oc1cc(Cl)ccc1Oc1ccc(Cl)cc1Cl | 7.94 µM (active) and 13 µM (active) | – |
| COc1cc(C[C@@H](C)N)c(OC)cc1C | – | -18.7 |
| C=CCC1(C(C)CC)C(=O)NC(=O)NC1=O (stereo not drawn) | – | 0.393 |
| Cc1ccc(N=CN(C)C=Nc2ccc(C)cc2C)c(C)c1 | – | 9.45 |
| CCCN1CCO[C@@H]2c3cc(O)ccc3OC[C@H]21 | – | 7.73 |
| NCC(CC(=O)O)c1ccc(Cl)cc1 (stereo not drawn) | – | -6.89 |
| O=C(CCCCl)c1ccc(F)cc1 | – | 6.97 |
| CCOP(=S)(OCC)Oc1cc(C)nc(C(C)C)n1 | – | 8.98 |
| COc1cc(CC(C)N)cc(OC)c1OC (stereo not drawn) | – | -27.2 |
| COc1ccc(OC)c(CC(C)N)c1 (stereo not drawn) | – | -20.2 |
| COC(=O)C(Cl)C(=O)OC | – | -3.15 |
| COc1cc(N)c(Cl)cc1C(=O)NC1CN2CCC1CC2 (stereo not drawn) | – | -1.3 |
| C=CCN1CC[C@]23CCCC[C@H]2[C@H]1Cc1ccc(O)cc13 | – | -5.85 |
| CCC(=O)OC1(c2ccccc2)CCN(C)CC1 | – | -11.5 |
| Nc1ccc(Cl)cc1 | – | 5.53 |
| CN1[C@H]2CC(O)C[C@H]1[C@H]1O[C@H]12 (stereo partly drawn) | – | 10.2 |
| CN1CCC(O)(c2ccc(F)cc2)C(C(=O)c2ccc(F)cc2)C1 (stereo not drawn) | – | 0.424 |
| O=C(N/N=C/c1ccc([N+](=O)[O-])o1)c1cc([N+](=O)[O-])cc([N+](=O)[O-])c1O | – | -8.68 |
